TMEM16A inh: TMEM16A chloride channel inhibitors, primary screen, cell-based, HTS. Anoctamin-1 (Mus musculus), Q8BHY3. AID 588511, 2011. HEK293 TMEM16A/YFP iodide influx fluorescence, ionomycin. normalized B-score (activity score, 25-100; higher = stronger inhibition) at 10 µM. 310,000 tested, 1.2% active;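 active = ratio plate-corrected score three or more library SD toward inhibition, starting fluorescence score within five deviations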;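 also: score derived from kinetic fluorescence span divided by baseline fluorescence per well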
PKA-R1A act: activators of PKA-R1A holoenzyme, primary screen, biochemical, fluorescence polarization, Cy5-IP20, bovine R1A, mouse PKAc; PKA-R1A dissociation; scaled: DMSO 0%, 113 µM cGMP 100%; 340,000 tested, 0.083% active; activation, % at 11.4 µM; AID 504707, 2011;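 active = percent activation above the mean of all tested compounds plus 3 SD, cut at about 19% in these data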;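 also: higher means more PKAc released from R1A so a rise in polarization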
CHT inh: inhibitors of human choline transporter CHT; 310,000 tested, 0.86% active; B-score at 10 µM; High affinity choline transporter 1 (Homo sapiens), Q9GZV3; CHT-expressing cells, membrane potential dye, choline response; active compounds read low;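 active = B-score over 3 SD under the library average, and starting fluorescence ratio not unusually high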;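 also: choline stimulus applied at its EC90 after an EC20 pre-addition; B-score computed on integrated fluorescence ratio after choline addition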
PKA-R2B act: activators of PKA-R2B holoenzyme, primary screen, biochemical, fluorescence polarization, Cy5-IP20, human; cAMP-dependent protein kinase catalytic subunit beta (Homo sapiens) + cAMP-dependent …; PKA-R2B holoenzyme dissociation; R2B truncated from residue 108, S112A mutant; 0% DMSO only, 100% 113 µM cGMP; activation, % at 11.4 µM; 340,000 tested, 0.079% active; AID 504700, 2011;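 active = activation above a cutoff set at the mean over all compounds plus 3 SD, cut at about 18% in these data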;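 also: higher means more holoenzyme dissociation and a rise in polarization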
Target sequence (P31323 whole entry, looked up, other chains not shown, the tested form may be a part): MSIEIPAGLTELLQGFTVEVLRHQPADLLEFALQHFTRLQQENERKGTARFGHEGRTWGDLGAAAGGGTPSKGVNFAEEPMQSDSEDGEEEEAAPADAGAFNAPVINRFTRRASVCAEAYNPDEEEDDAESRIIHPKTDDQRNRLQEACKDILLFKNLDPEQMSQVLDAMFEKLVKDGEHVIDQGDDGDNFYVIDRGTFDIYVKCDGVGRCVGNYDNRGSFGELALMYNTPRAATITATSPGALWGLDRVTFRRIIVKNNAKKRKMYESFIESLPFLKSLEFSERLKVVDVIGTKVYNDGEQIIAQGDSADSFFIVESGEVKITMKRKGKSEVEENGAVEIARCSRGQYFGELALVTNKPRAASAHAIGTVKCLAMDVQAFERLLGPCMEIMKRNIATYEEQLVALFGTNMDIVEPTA
CHT PAM: CHT positive allosteric modulators, primary screen, cell-based, membrane potential dye, choline EC20; 310,000 tested, 0.49% active; AID 488977, 2010; B-score at 10 µM; CHT-expressing cells; active compounds read high; LV-AA mutant CHT in HEK293 cells;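 active = initial fluorescence not abnormally high and integrated response B-score, plate-corrected, over 3 SD above library mean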
TMEM16A act: TMEM16A chloride channel activators or potentiators, primary screen, cell-based, HTS; HEK293 TMEM16A/YFP-H148Q/I152L, iodide quench fluorescence; active compounds read low; B-score at 10 µM; 340,000 tested, 0.3% active; AID 623877, 2012;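 active = fluorescence-ratio B-score plate-corrected deviation score at least 3 library SD below zero, with starting fluorescence score within 5 deviations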;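 also: channel opened by trigger with iodide after compound preincubation; score built on the fluorescence ratio of max minus min over baseline; more negative score means more quench and so TMEM16A activation or potentiation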
CHT activ conf: CHT activators, confirmation, cell-based, membrane potential dye, duplicate; shares compounds with CHT PAM; CHT-expressing cells, membrane potential dye fluorescence (FDSS); % of choline EC20–EC90 response window; HEK293 expressing CHT LV-AA mutant; choline added at its EC20; activation, % at 10 µM; 2,500 tested, 91% active;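 active = primary screen active, with duplicate mean activation above negative control mean plus 3 SD, cut at about 11% in these data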
HEK293 MP dye: membrane potential response in parental HEK293 cells, counter-screen for CHT activator project, cell-based, membrane potential dye | shares compounds with CHT PAM | membrane potential dye fluorescence (FDSS); measured after EC20 choline addition | ratio readout change at 10 µM, hits read low | 2,500 tested, 62% active | AID 623908, 2012;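 active = duplicate-averaged ratio beyond 3 SD from buffer wells, up or down, though filed actives are nearly all decreases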
Active calls of the source: *; i = inactive; · = not tested or not shown; ! = a repeat was not active. Sampled rows, rich in hits. Any-hit rate of the full collection: about 2.5%.

SMILES	TMEM16A inh	PKA-R1A act	CHT inh	PKA-R2B act	CHT PAM	TMEM16A act	CHT activ conf	HEK293 MP dye
CCCCn1c(N)c(N(CC(C)C)C(=O)CSCC(=O)Nc2ccc(OC)cc2)c(=O)[nH]c1=O	i	3.7	i	12.5	i	i	4.2	i
COc1ccc(C(=O)C(CCCCC(CN(C)C)C(=O)c2ccc(OC)cc2)CN(C)C)cc1 (configuration not stated)	i	-8.1	i	-1.0	i	i	15.3*	-27.2*
O=C(/C=C/c1ccc(-c2ccccc2[N+](=O)[O-])o1)c1ccccc1	i	-4.2	i	-10.2	i	i	·	·
COC(=O)CCC(=O)NC(=S)Nc1ccc(S(=O)(=O)N2CCCC2)cc1	i	2.7	i	1.8	i	i	·	·
COc1ccc(CCC(=O)OCC(=O)Nc2ccc(OC)c(OC)c2)cc1OC	i	0.2	i	5.8	i	i	·	·
Cc1ccccc1CCN(C(=O)c1csnn1)C(C(=O)NC1CCCC1)c1ccco1 (configuration not stated)	i	-4.6	i	3.2	i	i	·	·
CCOC(=O)c1cn(CC)c2cc(Cl)c([N+](=O)[O-])cc2c1=O	i	-4.5	i	6.1	7.49*	i	46.2*	-48.6*
CCc1cc(C(=O)N/N=C/c2ccc(O)cc2O)c2ccccc2n1	i	-2.2	i	-9.5	i	i	·	·
CCOC(=O)c1c(CN2CCOCC2)n(C)c2cc(Br)c(O)c(CN(C)C)c12	i	6.5	i	5.6	7.36*!	i	45.3*	-32.9*
Cn1cnc2c(N3CCCCC3)nccc21	i	1.4	i	-5.0	8.69*	i	70.8*	-64.5*
COc1ccc(C2=NCCn3cccc32)c(OC)c1	i	-10.6	i	1.6	i	i	43.0*	-49.1*
O=C(CCn1c(=O)c2ccccc2n(Cc2ccccc2)c1=O)NC1CCN(Cc2ccccc2)CC1	i	-5.0	i	-2.2	i	i	·	·
Cc1ccccc1OCc1n(CC(=O)OC2CC(C)CCC2C(C)C)c2ccccc2[n+]1C (configuration not stated)	100*	-1.2	i	1.2	i	i	13.7*	i
CCCC(=O)N1c2ccccc2C(=C2SC(C(=O)OC)=C(C(=O)OC)S2)C(=S)C1(C)C	i	4.5	i	-3.7	i	i	19.6*	i
COc1cccc2cc(C(=O)OC3CCN(C)CC3)c(=O)oc12	i	-7.3	i	-10.3	6.74*	i	42.5*	-37.9*
CCNC(=O)/C(C#N)=C/c1c(N2CCN(C)CC2)nc2c(C)cccn2c1=O	i	-0.3	i	-1.6	6.31*	i	49.1*	-52.6*
Cn1c(=O)c([N+](=O)[O-])c(NCCCn2ccnc2)c2ccccc21	i	-15.7	i	-1.6	i	i	57.5*	-55.4*
CCOC(=O)c1ccc2nc(C)cc(Nc3cccc(C(=O)O)c3)c2c1	i	·	i	·	i	·	26.8*	-24.8*
CCC(=O)Nc1ccccc1C(=O)OC(c1ccccc1)c1ccccc1	i	-0.1	i	-5.7	7.34*	i	26.9*	i
c1ccc2c(c1)nc1n2CCN1CCNC1CCCCC1	i	-4.5	i	5.1	i	i	·	·
CCc1ccc(/C=C2\SC(=S)N(CCCC(=O)Nc3ccccn3)C2=O)cc1	i	0.6	i	0.4	i	i	·	·
COc1cccc(N2CCN(C(=O)c3ccc(CS(=O)c4ccc(Cl)cc4)o3)CC2)c1 (configuration not stated)	i	-2.8	i	-1.5	i	i	21.3*	i
CN1CCN(c2ccc([N+](=O)[O-])cc2NC(=O)c2ccccc2)CC1	i	8.8	i	5.3	8.48*	i	62.2*	-87.8*
O=C(Nc1c2c(nn1-c1ccc(Cl)cc1)CS(=O)(=O)C2)c1ccccc1	i	-1.7	i	-3.1	i	i	·	·
CCc1nccn1S(=O)(=O)c1ccccc1[N+](=O)[O-]	i	-2.7	i	3.2	i	i	·	·
SMILES	TMEM16A inh	PKA-R1A act	CHT inh	PKA-R2B act	CHT PAM	TMEM16A act	CHT activ conf	HEK293 MP dye
CC(C)(C)OC(=O)N1CCC[C@H]1C(=O)N/N=C/c1ccc2ncccc2c1	i	13.6	i	-7.3	i	i	·	·
CC1CCC2(CC1)NC(=O)N(CC(=O)Nc1sc3c(c1C(N)=O)CCC3)C2=O (configuration not stated)	i	7.0	i	0.8	i	i	·	·
COc1ccc2oc(C(=O)OCC(=O)N(C)C3CCCCC3)c(C)c2c1	i	-2.0	i	-3.3	i	i	·	·
COC(=O)c1c(NC(C)=O)sc2c1CCN(Cc1ccccc1)C2	i	-5.7	i	-2.4	7.25*	i	40.3*	-66.3*
COc1ccc(C(=O)NNC(=O)CCc2nc3ccccc3c(=O)[nH]2)cc1	·	-1.9	·	2.6	·	i	·	·
O=S(=O)(Nn1cnnc1)c1ccc(F)cc1	i	·	i	·	i	i	·	·
CCOC(=O)c1cn(CC2CC2)c2cc(F)c(F)cc2c1=O	i	-4.6	i	-3.4	8.25*	i	58.9*	-66.8*
CCCN(CC(=O)Nc1cc(Cl)ccc1Cl)C(=O)/C=C/c1ccco1	i	10.2	i	-1.6	6.82*	i	31.0*	i
CCCCOc1ccccc1C1CC(=O)NC2=C1C(=O)CCC2 (configuration not stated)	i	-0.9	i	-6.6	11.4*	i	73.2*	i
CCC(=O)Nc1cccc(NC(=O)CSc2nc3c(c(=O)n(C)c(=O)n3C)n2C)c1	i	3.8	i	-2.6	i	i	·	·
Cc1ccccc1/C=C1\Sc2ccc(C(=O)N3CCN(c4ccccn4)CC3)cc2N(C)C1=O	i	0.2	i	7.8	i	i	·	·
Cc1cc(NC(=O)c2ccc3c(c2)C(=O)N(Cc2cccnc2)C3=O)no1	i	-2.8	i	-17.2	i	i	25.6*	-27.4*

High-throughput results from PubChem.
